Screening data: PubChem BioAssay, National Center for Advancing Translational Sciences (NCATS)
Pf Dd2 growth – qHTS Primary assay for Inhibitors of Plasmodium falciparum Dd2 growth in vitro; Potency, µM (doses to about 28.9 µM), hits mostly inhibitors; 120,000 tested, 4.3% active; P. falciparum Dd2 growth, SYBR Green, 72 h; active = well fitted inhibition curve with a large enough effect; note: nearly all actives have a fitted effect of over 65% in size
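Readout: SYBR Green fluorescence, 485 nm excitation, 535 nm emission, after ~16 h lysis at 37C. Before that, Dd2-infected red cells (2.5% hematocrit) grew 72 h with compound, 29 uM top final concentration.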
Each line names hits and unclear results; the compound was inactive in the other large screens. Shown is part of a subset that was picked to be rich in hits.

COc1ccc(C(=O)N2CCC3(CC2)NC(=O)N(c2cccc(F)c2)N3)cc1F	none
Cc1cc(C)n2nc(CC(=O)NCc3cc(-c4ccco4)on3)nc2n1	none
Cc1nc2c(c(-c3ccc(Cl)cc3)n1)CN([S+](=O)([O-])c1ccsc1)CC2	none
CN1C(=O)CC(C(=O)O)C12CCN(C(=O)c1ccc3c(c1)CCC3)CC2 (stereo unspecified)	none
COc1ccccc1-c1ccnc(N[C@H]2CO[C@H]3[C@@H]2OC[C@@H]3NC(=O)COc2ccccc2)n1	none
CCc1ccccc1S(=O)(=O)N1CCC(n2cnnc2CCOC)CC1	none
O=C(CN1CCCCCC1)N1CCC(N2C(=O)C3(CCCC3)C2c2ccccc2)CC1 (stereo unspecified)	Pf Dd2 growth 4.5µM
O=C(Nc1cccc(F)c1)[C@@H]1C[C@@H](c2ccc(F)cc2)N([S+](=O)([O-])c2ccccc2)C1	none
O=C([C@H]1C[C@@H](F)CN1C(=O)c1ccc(C(F)(F)F)cc1)N1CCOCC1	none
O=C1CCN(S(=O)(=O)c2ccccc2)CCCC(C(=O)NCc2ccc(F)cc2)CCN1 (stereo unspecified)	none
O=C(c1cscn1)N1CCC2(CC1)CN(c1ccncn1)CC2CO (stereo unspecified)	none
Cc1ccc(Nc2c3c(nc4nncn24)CCC3)cc1C	Pf Dd2 growth 10µM
O=C1NCCCCCCN(Cc2cccc(OC(F)(F)F)c2)[C@H]2CCC[C@@H]12	Pf Dd2 growth 7.08µM
CNc1ccc(C(=O)N2CCC3(CCCNC3)C2)cc1 (stereo unspecified)	none
O=C(c1ccc(Cl)nc1)N1CCn2c(nnc2-c2ccccc2)C1	none
Cc1cc(C)c(CNC(=O)c2cc(-c3ccccc3F)cc3c2OCCN3C(C)C)c(=O)[nH]1	none
CC(CCc1ccccc1)NC(=O)c1ccc(Cn2ccn3nc4c(c3c2=O)CCCC4)cc1 (stereo unspecified)	Pf Dd2 growth 8.9µM
CCS(=O)(=O)N(C1CC1)C1CCOC2(CCN(C(=O)c3ccc(F)cc3)CC2)C1 (stereo unspecified)	none
COc1ccc(CC(=O)NCc2ccc3c(c2)CCN3C(=O)c2ccc(Cl)cc2)cc1OC	none
CN(C1CCc2ccccc21)[S+](=O)([O-])c1cccc(C(F)(F)F)c1 (stereo unspecified)	none
Cc1cnc(CCNC(=O)NCc2ccccc2)n1C1CCC1	none
O=C(c1cccc2nccnc12)N1CCc2c(ncnc2N2CCOCC2)C1	none
COc1ncccc1-c1cnc2[nH]cc(CC(=O)Nc3ccccc3C)c2c1	Pf Dd2 growth 10µM
O=C(COCc1cc(-c2ccco2)on1)Nc1cccc(Cl)c1Cl	none
Cc1cc(C)cc(NC(=O)C2CCN(C(=O)c3cnn(-c4ccccc4)c3-n3cccc3)CC2)c1	none
Cc1cc(CNC(=O)c2cc(-c3ccco3)nc3c(Cl)cccc23)no1	Pf Dd2 growth 8.9µM
COc1ccc2[nH]c3c(c2c1)CCN(C)C31CCN(C(=O)C2CCC2)CC1	none
COc1ccc(OC)c(C2CCN(C(=O)c3cc4ccccc4[nH]c3=O)C2)c1 (stereo unspecified)	none
CCCC(=O)N1Cc2ccccc2CC2(CCN(Cc3ccc(NC(C)=O)cc3)C2)C1 (stereo unspecified)	none
COc1ccc(Nc2cnc3ccc(N4CCOCC4)nn23)cn1	none
O=C(Cn1nc2c(cc1=O)CCCC2)NCc1nnc2ccccn12	none
CCc1cc(NCC(O)CN2CCCCC2)ncn1 (stereo unspecified)	none
O=C(O)C[C@@H]1CCN(C(=O)C2CC2)C[C@@H]1CCN1CCN(c2ccccn2)CC1	none
Cc1ccc(CNC(=O)CN(c2ccc(C)cc2)S(=O)(=O)c2c(C)nn(C)c2C)cc1	none
COc1ccc(Br)cc1[C@@H]1Nc2ccc(C(=O)O)cc2[C@@H]2C=CC[C@@H]21	none
CNc1nccc(N2CCC(CC(=O)NCc3ccncc3)CC2)n1	none
CCOc1cc(-c2nnc(SCC(=O)Nc3ccc(F)c(F)c3)nc2-c2ccc(OC)c(OCC)c2)ccc1OC	none
N#Cc1cccc(-c2ccnc(N[C@H]3CO[C@H]4[C@@H]3OC[C@H]4OC(=O)Nc3cccc4ccccc34)n2)c1	Pf Dd2 growth 11.2µM
COC(=O)c1cccc(C(=O)N2CCC(Cc3nc(-c4ccc(F)cc4)no3)CC2)c1	Pf Dd2 growth 10µM
CC(C)C[C@@H]1N[C@H](C(=O)NC2CCC2)Cc2cn(CC3CC3)c3cccc1c23	Pf Dd2 growth 14.1µM
COCCNC(=O)c1ccc2c(c1)N(C)C(CC(=O)N1CCC(O)CC1)CO2 (stereo unspecified)	none
O=C(c1cccnc1)N1CC(COc2ccccc2)C2(C1)CN(c1ccccc1)C2 (stereo unspecified)	none
Cc1cc(=O)n(CC(=O)N2CCN(c3ccccc3F)CC2)c(-c2ccc(F)cc2)n1	none
COc1ccccc1-c1nc2nccc(-c3ccc(Br)s3)n2n1	none
COc1ccc(CNc2nc3ccccc3c3nc(-c4ccccc4)nn23)cc1	none
COc1cccc(C(=O)N2CCC(N3C[C@H](O)C[C@H]3C(=O)NCCN3CCCC3)CC2)c1	none
COc1ccccc1CCC(=O)N1CC[C@@H]2CN(S(C)(=O)=O)[C@@H]2C1	none
COc1ccc(CN2CCc3oc(C)c(C(=O)NCc4cccnc4)c3C2)cc1	Pf Dd2 growth 11µM
CC(C)c1ccc(NC(=O)CSC2=Nc3ccccc3C3=NC(CCC(=O)NC4CCCCC4)C(=O)N23)cc1 (stereo unspecified)	none
O=C1NCCCCCN(Cc2ccc(F)cc2F)[C@H]2CCC[C@@H]12	none
CC(O)c1cc2n(n1)CCCN(C(=O)Cn1nc3ccccc3n1)C2 (stereo unspecified)	none
COCCN(C)C(=O)C1(C)CN(Cc2ccccc2)Cc2ccc(NCC(C)C)nc21 (stereo unspecified)	none
CCc1nnc([C@@H]2CC(F)(F)CN2C(=O)COc2ccccc2)o1	none
CNCC(=O)N1CCCC(N2CCN(Cc3ccc4c(c3)OCO4)CC2)C1 (stereo unspecified)	none
Cn1c(C(=O)NCC2CC2)nc2nc(-c3ccccc3)c(Cl)cc21	none
O=C(c1ccn[nH]1)N1CCCCC1c1noc(COc2ccc(F)cc2)n1 (stereo unspecified)	none
CCOC(=O)C1(Cc2ccccc2F)CCCN(C(=O)c2ccc(-n3ccnc3)cc2)C1 (stereo unspecified)	none
COc1cccc(CCC2CCCN(C(=O)C3CCCC3)C2)c1 (stereo unspecified)	none
Cc1cnc(C(=O)N[C@@H]2CN(Cc3ccccc3)C[C@H]2CO)cn1	none
CCCCc1nn(CC(=O)N2CCN(c3ccccn3)CC2)c(=O)n1CC	none
CC(C)(C)OC(=O)N1CCC(c2c(C(=O)NC3CCCCC3)cnn2-c2ccc(F)cc2F)CC1	none
COc1ccc(Br)cc1CNC(=O)c1ccc(-n2c(C)cc3c2CCC(C)C3)cc1 (stereo unspecified)	Pf Dd2 growth 13µM
O=C1CC2CCN(C(=O)c3ccc(C(F)(F)F)cc3)CC2CCN1 (stereo unspecified)	none
Cn1cnc(S(=O)(=O)N2CCCC(Cc3noc(C4CC4)n3)C2)c1 (stereo unspecified)	none
O=C(CN1CC2CC(C1)[C@H]1CCCC(=O)N1C2)NCc1cccc(Cl)c1 (stereo partly specified)	none
COC(=O)C1=C(C)N=C2SC=C(CC(=O)NCC3CCCO3)N2C1c1ccccc1C (stereo unspecified)	none
COc1ccc(CC(=O)N2CCC(c3n[nH]c(=O)n3Cc3ccc(F)cc3)CC2)cc1	none
COc1ccc(-c2ncc3c(n2)OCCN(C)C3=O)cc1OC	none
C=CCCC(=O)N1CCOc2c(O)cc(-c3nc4ccccc4s3)cc2C1	Pf Dd2 growth 11µM
COc1ccc(CN2CC(Oc3ccc(F)cc3C)C2)cc1	Pf Dd2 growth 11µM
CC(C)N1C(=O)C2(CCCC2)C1C(=O)N1CCC(N2CCCCC2)CC1 (stereo unspecified)	none
COc1cc(Cl)ccc1C(=O)N1CC(F)(F)C[C@H]1c1nnc(C)o1	none
O=C(NC1CCCc2c1cnn2-c1ccc(F)cc1F)c1ccsc1 (stereo unspecified)	none
